# From PubChem BioAssay
# Efflux pump inh: blocks antifungal efflux pumps in multiplex yeast assay. S. cerevisiae Candida pump triplex, Nile Red efflux. inhibition, % at 10 µM. actives 0.44% (n = 330,000). AID 485275;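 active = plate passing quality check with inhibition over a set limit, or well fluorescence over plate mean plus 4 SD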;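 also: Nile Red retained in pooled yeast measured as flow cytometry median fluorescence; 0% = buffer negative control and 100% = Enniatin B positive control; higher means more Nile Red kept so more efflux inhibition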
# CR mimetic SO: lowers age-related superoxide in aged yeast cells. S. cerevisiae aged cells, superoxide DHE fluorescence; stronger effect = lower value. superoxide response (% of plate mean), % at 10 µM. actives 0.18% (n = 330,000). AID 2690;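 active = superoxide response under a set limit, about three screen SD below normal, cut at about 65% in these data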;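 also: yeast aged for seven days with compound at 30 °C before DHE staining; 100% = average MFI of all compound-treated wells on the plate with controls excluded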
# ATG4B inh: blocks human ATG4B protease cleavage of LC3 substrate; actives 0.51% (n = 340,000); Q9Y4P1; ATG4B cleavage of LC3-PLA2, NBD-HPC fluorescence, 1 h; inhibition, % at 8.33 µM; AID 504462; in the data active = inhibition above about 40%
# GRK2 aptamer HTS: human GRK2 inhibition via aptamer displacement | P25098 | bead flow cytometry, FAM-aptamer displacement from GRK2 | inhibition of aptamer binding, % at 10 µM | actives 0.59% (n = 330,000) | AID 488847;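 active = inhibition of aptamer binding above 40%, roughly 3 SD of noise, on plates passing a quality check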;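 also: median bead fluorescence of bound FAM aptamer so fluorescent compounds give negative values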
# Target sequence (P25098 whole entry, looked up): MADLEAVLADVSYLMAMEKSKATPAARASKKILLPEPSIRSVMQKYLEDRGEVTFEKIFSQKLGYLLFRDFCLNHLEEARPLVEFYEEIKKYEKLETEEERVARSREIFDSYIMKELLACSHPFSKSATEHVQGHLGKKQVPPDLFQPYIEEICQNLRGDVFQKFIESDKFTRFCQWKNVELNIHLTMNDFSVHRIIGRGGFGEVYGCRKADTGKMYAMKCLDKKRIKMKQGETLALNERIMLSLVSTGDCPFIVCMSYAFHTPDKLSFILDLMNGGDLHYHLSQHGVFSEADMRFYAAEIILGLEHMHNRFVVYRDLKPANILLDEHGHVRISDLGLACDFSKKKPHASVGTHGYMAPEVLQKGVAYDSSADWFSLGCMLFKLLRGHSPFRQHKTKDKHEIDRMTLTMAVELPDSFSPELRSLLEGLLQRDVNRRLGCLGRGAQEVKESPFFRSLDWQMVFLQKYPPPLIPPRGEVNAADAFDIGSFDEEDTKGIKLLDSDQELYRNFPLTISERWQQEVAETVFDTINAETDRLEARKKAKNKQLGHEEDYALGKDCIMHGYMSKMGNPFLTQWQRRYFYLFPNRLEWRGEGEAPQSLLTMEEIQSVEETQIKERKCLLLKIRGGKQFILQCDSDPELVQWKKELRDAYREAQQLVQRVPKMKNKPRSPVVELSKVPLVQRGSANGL
# Yeast cmpd fluor: compound fluorescence in yeast efflux pump counter-screen; shares compounds with Efflux pump inh; S. cerevisiae AD/pABC3, flow cytometry; fluorescence ratio to DMSO, % at 10 µM; actives 4% (n = 1,700);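 active = fluorescence ratio to DMSO above its plate's cutoff, the plate mean ratio plus 5 SD, cut at about 210% in these data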;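 also: unstained yeast with no Nile Red so the signal is compound autofluorescence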
# CaMdr1 efflux inh: blocks the Candida albicans Mdr1 efflux pump in yeast; shares compounds with Efflux pump inh; S. cerevisiae AD/CaMDR1, Nile Red efflux, flow cytometry; inhibition, % at 10 µM; actives 1% (n = 1,700); in the data active = inhibition above about 26%;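 also: 0% = DMSO vehicle and 100% = reference inhibitor; higher means more Nile Red retained so more efflux inhibition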
# Cdr2 pump inh: Candida Cdr2 efflux pump inhibition | shares compounds with Efflux pump inh | S. cerevisiae AD/CaCDR2, Nile Red retention, flow cytometry | Nile Red retention ratio vs DMSO, % at 10 µM | actives 4% (n = 1,700); in the data active = Nile Red retention ratio vs DMSO above about 190%;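 also: higher ratio means more blocking of Cdr2 efflux of the dye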
# CaCdr1 efflux inh: blocks the Candida albicans Cdr1 efflux pump in yeast | shares compounds with Efflux pump inh | S. cerevisiae AD/CaCDR1, Nile Red efflux, flow cytometry | inhibition, % at 10 µM | actives 1% (n = 1,700) | AID 588522;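 active = inhibition above the screen-wide mean plus twice its standard deviation, cut at about 32% in these data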
# * hit, by the source's call; / = no result shown; + = active, no number. An excerpt weighted towards active compounds, which were near 1.6% of everything screened.
SMILES,Efflux pump inh,CR mimetic SO,ATG4B inh,GRK2 aptamer HTS,Yeast cmpd fluor,CaMdr1 efflux inh,Cdr2 pump inh,CaCdr1 efflux inh
CN1CCN(C(=O)c2ccccc2-c2ccccc2C(=O)O)CC1,6.7*,95,13,4,102,0,78,0
O=C1N=c2ccccc2=C1c1sc(NS(=O)(=O)c2ccccc2)nc1O,0,92,9,1,/,/,/,/
O=C1N=c2ccccc2=C1c1sc(NS(=O)(=O)Cc2ccccc2)nc1O,0.7*,117,2,0,97,0,94,0
COc1ccc(-c2nc3cnccn3c2NCc2ccccc2)cc1SC1CCCCC1,0,114,1,0,/,/,/,/
O=c1[nH]ncc2c3ccccc3n(Cc3ccccc3)c12,0,103,-9,1,/,/,/,/
O=S(=O)(Cc1ccccc1)N1CCN(Cc2ccc3c(c2)OCO3)CC1,1.1*,89,-6,4,103,0,93,0
COc1cccc(C(=O)Nc2sc(C(C)C)cc2C(N)=O)c1OC,0,107,-18,1,/,/,/,/
C[C@@]12C(=O)Nc3cc(Cl)ccc3C(=O)N1[C@H]1c3cc(Cl)ccc3OC[C@@H]1[C@@H]2c1ccccc1,0,87,0,8,97,0,102,0
CC[n+]1ccc(/C=C/c2c[nH]c3ccccc23)cc1,2.3*,109,-4,0,217,3,102,0
Cc1ccsc1CN(C)CC(=O)NCC(=O)Nc1ccc(F)cc1,0,95,5,1,/,/,/,/
O=C(NC1CCCCCC1)C1CC(=O)N(c2ccc(Cl)cc2)C1 (configuration not stated),0,101,1,1,/,/,/,/
CN(C)Cc1c(C(=O)N/N=C/c2ccc(OCc3ccc(F)cc3)cc2)nnn1-c1nonc1N,0,114,2,0,/,/,/,/
Cc1ccnc(SCc2cn3c(C)cccc3n2)n1,1.1*,109,-9,1,100,0,96,0
O=C(CSc1cccc[n+]1[O-])Nc1ccccc1Oc1ccccc1,1.0*,107,2,0,110,0,119,0
CC1=NN(S(=O)(=O)c2ccc(Cl)cc2Cl)C(=O)c2ccccc2O1,0,113,-7,0,/,/,/,/
O=C(COc1ccc(Br)cc1F)Nc1nnc(C2CC2)s1,0,83,-14,0,95,0,85,0
COc1cc(CNc2ccc(C(=O)O)cc2)cc(Br)c1OCC(=O)NC(C)(C)C,21*,95,1,0,108,0,102,0
CCOC(=O)c1ccc(CSc2nnc(N)s2)cc1,1.8*,96,-15,0,103,0,112,0
COc1ccc2c(c1)c(/C=C/c1cc[n+](C)cc1)cn2C,16*,99,1,0,+,4,136,6
COc1ccccc1-c1ccc(/C=C2/C=C(C)OC2=O)o1,0,97,7,0,/,/,/,/
Cc1ccccc1CSc1nc2c(c(=O)[nH]1)CCC2,5.9*,97,5,4,109,0,104,0
CCn1ncc(/C=N\NC(=O)COc2cc(C)cc(C)c2)c1C,13*,106,-6,2,102,0,104,0
C/C(=N\NC(=O)c1nnn(-c2nonc2N)c1COc1ccc(F)cc1)c1ccc(Cl)cc1,0,93,0,3,99,0,109,0
FC(F)(F)c1cnc(Oc2ccc(-c3nnco3)cc2)c(Cl)c1,0,91,-18,0,/,/,/,/
COc1ccc(CCNC(=S)N2CCN(S(=O)(=O)c3ccccc3F)CC2)cc1,2,100,-12,1,/,/,/,/
SMILES,Efflux pump inh,CR mimetic SO,ATG4B inh,GRK2 aptamer HTS,Yeast cmpd fluor,CaMdr1 efflux inh,Cdr2 pump inh,CaCdr1 efflux inh
CCc1c(C)nc2cc(-c3cc(OC)cc(OC)c3)nn2c1N1CCN(CCN2CCOCC2)CC1,1.6*,105,-11,1,82,0,89,0
COc1ccc(C(C(=O)NC(C)(C)C)N(C(=O)CCC(=O)Nc2cc(C)on2)c2cccc(F)c2)cc1 (configuration not stated),0,95,-4,0,88,0,102,0
N#Cc1nc(COc2ccc(Cl)cc2Cl)oc1N1CCOCC1,0.8*,124,3,3,109,0,108,0
CC(C)NC(=O)C(=O)NNC(=O)C12CC3CC(CC(C3)C1)C2,2.1*,105,-1,0,111,0,116,0
Cc1ccc(NS(=O)(=O)c2ccc(C(=O)N3CCN(c4ncccn4)CC3)cc2)cc1,0,106,-6,0,/,/,/,/
COc1cc(OC)c(NS(=O)(=O)c2ccc(Cl)c(C(=O)OC(C)C(=O)N3CCCC3)c2)cc1Cl (configuration not stated),7.6*,100,-6,0,101,0,91,0
CCOC(=O)C1CCN(S(=O)(=O)c2ccc3c(c2)CCN3C(=O)C2CCC2)CC1,0,112,-2,1,118,0,120,0
Cc1csc(NC(=O)CCNS(=O)(=O)c2ccc3c(c2)c(=O)n(C)c(=O)n3C)n1,6.7*,105,10,0,98,0,105,0
COc1ccc(OC)c2sc(N3CCCCC3)nc12,1.1*,100,-17,0,103,0,95,0
CN(C(=O)c1ccccc1[N+](=O)[O-])c1ccccc1C(=O)NCc1ccccc1,0,100,-2,0,/,/,/,/
C=CCNc1nc2ccccc2nc1NS(=O)(=O)c1cccc(C)c1,1,114,-4,1,/,/,/,/
CC(=O)Nc1cccc(NC(=O)c2cc(-c3cccnc3)nc3ccc(Cl)cc23)c1,1.4*,134,-18,1,91,0,112,0
CCCCc1nnc2c(N(C)S(=O)(=O)c3ccc(C)cc3)nc3ccccc3n12,0.8*,111,-4,0,105,0,102,0
COc1ccccc1/C=c1\sc2nc(-c3ccccc3OC)nn2c1=O,0,105,-7,0,100,0,106,0
COc1ccc2cc3cc(C(=O)N4CCN(Cc5ccc6c(c5)OCO6)CC4)oc3nc2c1,0.6*,98,-10,2,97,0,100,0
O=[N+]([O-])c1cccnc1Sc1n[nH]c(-c2ccc(Cl)cc2)n1,0,91,-1,1,/,/,/,/
